# According to PubChem BioAssay (NCI):
# The panel holds about 83,000 compounds, 20% with a hit somewhere; the sample as a whole holds those more often.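 For each line, cells grew in 96-well plates with the test compound present at a single concentration for 48 hours.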 Values without a mark were called inactive. Active and inactive are the calls of the source. How the source made its calls: active means growth percent below 10; inactive means the rest.
# How the values were obtained:
# Assay in all cases: NCI-60 one-dose screen, 48 h (100 = growth as untreated, 0 = no growth, -100 = all killed)
# Settings in all cases: 10 µM unless noted
# NCI-H23 lung = system: NCI-H23 lung
# NCI-H226 lung = system: NCI-H226 lung
# NCI-H322M lung = system: NCI-H322M lung
# HOP-62 NSCLC = system: HOP-62 NSCLC
# NCI-H460 lung = system: NCI-H460 lung
# HOP-92 NSCLC = system: HOP-92 NSCLC
# NCI-H522 lung = system: NCI-H522 lung
# A549/ATCC NSCLC = system: A549/ATCC NSCLC
# 786-0 renal = system: 786-0 renal
# COLO 205 colon = system: COLO 205 colon
# DU-145 prostate = system: DU-145 prostate
# K-562 leukemia = system: K-562 leukemia
# MALME-3M melanoma = system: MALME-3M melanoma
# MDA-MB-231 breast = system: MDA-MB-231 breast
# RXF 393 renal = system: RXF 393 renal
# SF-268 CNS = system: SF-268 CNS
# SF-539 CNS = system: SF-539 CNS
# M14 melanoma = system: M14 melanoma
# SF-295 CNS = system: SF-295 CNS
# UACC-257 melanoma = system: UACC-257 melanoma
Compound,growth (NCI-H23 lung),growth (NCI-H226 lung),growth (NCI-H322M lung),growth (HOP-62 NSCLC),growth (NCI-H460 lung),growth (HOP-92 NSCLC),growth (NCI-H522 lung),growth (A549/ATCC NSCLC),growth (786-0 renal),growth (COLO 205 colon),growth (DU-145 prostate),growth (K-562 leukemia),growth (MALME-3M melanoma),growth (MDA-MB-231 breast),growth (RXF 393 renal),growth (SF-268 CNS),growth (SF-539 CNS),growth (M14 melanoma),growth (SF-295 CNS),growth (UACC-257 melanoma)
O=C1Nc2ccccc2C12CC(c1ccccc1)=NN2 (centres undefined),70%,79.3%,66.3%,58.6%,33.2%,59.2%,24.6%,39.3%,61.7%,31.4%,88.1%,18.5%,40.1%,55.4%,90.6%,67.1%,47%,38.1%,–,–
COc1ccc2nc3cc(Cl)ccc3c(N3CCN(c4ccnc(N5CCN(C)CC5)n4)CC3)c2c1,34.6%,90.2%,94.2%,73.4%,64.7%,59.6%,-60.4% (active),83.4%,78.9%,-45.3% (active),3.84% (active),-36.1% (active),83.8%,28.3%,10.5%,52.8%,–,58.5%,93.9%,90.7%
COc1ncc(-c2ccc3ncnc(Nc4cccc(Cl)c4)c3c2)cc1NS(C)(=O)=O,37.4%,47.2%,-6.97% (active),56.6%,28.3%,-14.7% (active),33.3%,15.8%,46.2%,41.5%,27.4%,56.3%,-2.69% (active),43.8%,7.92% (active),44.8%,–,46.9%,32.1%,–
Cc1sc2nc3[nH]/c(=C\c4ccc(Cl)cc4)c(=O)n3c(=O)c2c1C,103%,100%,103%,110%,104%,92.7%,88.1%,94.1%,95.1%,112%,109%,101%,102%,111%,99.5%,102%,103%,103%,–,–
CCCCCCCCOC(=O)CC[C@@H](C)[C@H]1CC[C@H]2[C@@H]3[C@H](OC(=O)CCN)C[C@@H]4C[C@H](OC(=O)CCN)CC[C@]4(C)[C@H]3C[C@H](OC(=O)CCN)[C@]12C,90.3%,89.8%,71.4%,37.7%,73.7%,40.7%,10.8%,81.3%,99.1%,66.4%,74.4%,-74.5% (active),67.8%,69.3%,109%,69.7%,56.3%,84.4%,–,–
NC(N)=Nc1ccc(S(=O)(=O)O)cc1,102%,105%,114%,106%,109%,84.3%,79.3%,106%,98.3%,109%,131%,92.2%,103%,93.6%,136%,110%,–,110%,117%,99.1%
CCC(C)[C@@H]1NC(=O)[C@@H]2CCCN2C(=O)[C@H](Cc2ccccc2)NC(=O)[C@@H]2CCCN2C(=O)[C@H](Cc2ccccc2)NC(=O)[C@@H]2CCCN2C(=O)[C@H](Cc2ccccc2)NC1=O (some centres undefined),113%,109%,127%,103%,104%,95.3%,96.3%,101%,109%,108%,118%,91.5%,126%,104%,111%,119%,109%,105%,–,–
CCC(c1ccc(O)cc1)C(CC)c1ccc(O)c(F)c1 (centres undefined),77%,91.6%,91.1%,94.5%,98.9%,59.5%,77.9%,89%,75.4%,114%,97.6%,47.4%,85.2%,97.2%,92.6%,82.6%,–,80.5%,84.9%,89%
O=C1Nc2ccccc2/C1=C/C(=N/c1nnc(-c2ccccc2)s1)c1ccccc1,45.7%,86.5%,95.7%,57%,88.2%,45.4%,-59.3% (active),80.2%,-19.3% (active),2.53% (active),34.4%,20.4%,37.8%,54.5%,27.1%,60.4%,52.7%,75.7%,–,–
Clc1cccc(Nc2nc(Nc3cnc4ccccc4c3)c3[nH]cnc3n2)c1,84.3%,72.3%,89.1%,59.9%,61.1%,7.57% (active),61.9%,74.4%,109%,79.8%,82.6%,81.5%,116%,47.7%,69.7%,82.4%,–,88%,94.6%,81.7%
NC(=S)N/N=C/c1ccc(OCc2ccccc2)cc1,84%,61.1%,79.9%,93.8%,86.7%,48.5%,-24.1% (active),68.4%,41.7%,56.9%,85.3%,43.7%,56.2%,69.9%,52.4%,80.9%,–,71.6%,96%,60.7%
Cc1ccn2c(-c3csc(Nc4cccc(O)c4)n3)c(C)nc2c1,25.5%,35.7%,58.4%,2.98% (active),13.7%,52.2%,-17.4% (active),38.9%,40.1%,-87.1% (active),17.7%,2.56% (active),65.4%,-1.81% (active),0.213% (active),39.5%,–,16%,16.3%,77.2%
NC1=CSC2=N/C(=C\c3ccc(Cl)cc3)C(=O)N12,72.6%,80.3%,95.7%,83.5%,62.1%,69.5%,33.8%,74.2%,81.4%,90%,77.9%,40.1%,64.9%,83.2%,65.7%,90.4%,90.4%,76.8%,–,–
Cn1c(=O)c2c(ncn2CC[N+](C)(C)C)n(C)c1=O,99.9%,93.2%,101%,92%,109%,110%,80.7%,91.7%,108%,103%,104%,92.1%,105%,104%,111%,98.6%,–,103%,103%,94.4%
O=c1c2cccc3c(Nc4ccccn4)ccc(c32)c2nc3ccccc3n12,60.6%,69.7%,74.5%,67.8%,52.7%,54.9%,56.6%,70.9%,88.4%,71%,91.8%,46.5%,86.3%,70.6%,108%,87.2%,85.7%,91%,–,–
COC(=O)C12C3C(=O)N(c4ccc(OC)cc4)C(=O)C3C(c3cn(-c4ccccc4)nc3C)N1[C@H](c1cn(-c3ccccc3)nc1C)[C@@H]1C(=O)N(c3ccc(OC)cc3)C(=O)[C@@H]12 (some centres undefined),103%,99.7%,112%,116%,99.8%,97.4%,91.2%,100%,102%,112%,109%,92.3%,108%,108%,102%,104%,–,105%,91.8%,98%
CCN(CC)CCCC(C)N/C(=C1\C(=O)NC(=O)\C1=C(/NC(C)CCCN(CC)CC)c1cccc(OC)c1)c1cccc(OC)c1 (centres undefined),-22% (active),-21.3% (active),-49.6% (active),-6.86% (active),-38.1% (active),-1.22% (active),-74.9% (active),-52.9% (active),9.02% (active),-62.9% (active),4.62% (active),-24.6% (active),-84.2% (active),-50.9% (active),-20.8% (active),-24% (active),-80.6% (active),-75.1% (active),–,–
